LYPLA1 counter: blocks human lysophospholipase 1, a PME1 counter-screen. inhibition, % at 5.9 µM. AID 2174. hit rate 0.16% among 320,000. recombinant LYPLA1, FP-Rh probe fluorescence polarization;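 active = inhibition above the mean of all tested compounds plus 3 SD, set per campaign, cut at about 14% in these data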;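 also: inhibitors block serine hydrolase probe labeling of LYPLA1 so polarization falls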
Fam108B counter: blocks mouse Fam108B hydrolase in RBBP9 counter-screen; recombinant Fam108B, FP-Rh probe fluorescence polarization; inhibition, % at 9.51 µM; hit rate 0.33% among 300,000; AID 1947;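 active = inhibition above the screen mean inhibition plus 3 SD, computed separately per campaign, cut at about 18% in these data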;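 also: inhibitors lower polarization as less probe binds the enzyme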
GSTO1 inh: counter-screen for RBBP9 inhibitors: inhibitors of human GSTO1; hit rate 1.1% among 300,000; P78417; inhibition, % at 5.96 µM; recombinant GSTO1, activity-based probe fluorescence polarization;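 active = inhibition above the campaign mean inhibition plus 3 SD, cut at about 35% in these data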
Target sequence (P78417 whole entry, looked up): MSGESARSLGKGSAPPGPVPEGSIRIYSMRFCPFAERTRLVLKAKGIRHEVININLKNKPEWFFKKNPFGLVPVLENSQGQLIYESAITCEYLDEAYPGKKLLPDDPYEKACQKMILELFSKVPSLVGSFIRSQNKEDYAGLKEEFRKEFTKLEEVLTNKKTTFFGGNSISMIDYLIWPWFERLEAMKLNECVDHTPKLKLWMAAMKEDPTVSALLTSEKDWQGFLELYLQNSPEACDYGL
LYPLA2 counter: blocks human lysophospholipase 2, a PME1 counter-screen; O95372; recombinant LYPLA2, FP-Rh probe fluorescence polarization; inhibition, % at 5.9 µM; hit rate 0.38% among 320,000;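 active = inhibition above the screen-wide mean plus 3 SD, limit set per campaign, cut at about 26% in these data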
Target sequence (O95372 whole entry, looked up): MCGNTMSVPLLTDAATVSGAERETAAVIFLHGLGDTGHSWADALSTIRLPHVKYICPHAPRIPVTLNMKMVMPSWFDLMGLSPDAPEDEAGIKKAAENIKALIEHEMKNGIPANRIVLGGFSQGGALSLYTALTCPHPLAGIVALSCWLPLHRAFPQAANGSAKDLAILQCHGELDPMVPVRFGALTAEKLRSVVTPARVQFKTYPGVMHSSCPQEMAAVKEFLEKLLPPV
PAD4 FP inh: PAD4 (human) enzyme inhibition | Q9UM07 | recombinant PAD4, RCA probe fluorescence polarization | inhibition, % at 6.36 µM | hit rate 0.41% among 330,000 | AID 485272;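 active = percent inhibition above a cutoff equal to the mean of all tested compounds plus 3 SD, cut at about 15% in these data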
PME-1 primary: PME-1 (human) inhibition | inhibition, % at 5.9 µM | hit rate 0.53% among 320,000 | Q9Y570 | recombinant PME-1, FP-Rh probe fluorescence polarization;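 active = inhibition above the campaign mean of all compounds plus 3 SD, cut at about 26% in these data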;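 also: competitive labeling of PME-1 active site by serine hydrolase directed probe; inhibitors block probe labeling so polarization falls and inhibition rises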
Each line names hits and unclear results; the compound was inactive in the other large screens. An excerpt weighted towards active compounds, which were near 1.8% of everything screened.

COc1ccc(N2CCN(c3ncnc4c3[nH]c3ccccc34)CC2)cc1	PME-1 primary 32.4
O=C(OCC(=O)c1c[nH]c2ccccc12)c1cccc([N+](=O)[O-])c1	none (no result: Fam108B counter, GSTO1 inh)
CCCCN(C(=O)CC1CCCC1)c1c(N)n(CCCC)c(=O)[nH]c1=O	none (no result: Fam108B counter, GSTO1 inh)
CN(C(=O)COC(=O)c1cc(S(=O)(=O)N2CCOCC2)c(Cl)cc1Cl)C1CCS(=O)(=O)C1 (stereo unspecified)	GSTO1 inh 54.4
O=C(NCC(c1ccco1)N1CCCC1)c1ccccc1Sc1ccc(C(F)(F)F)cc1[N+](=O)[O-] (stereo unspecified)	none
CCOC(=O)C1=C(COC(=O)/C=C/c2cccc(F)c2)NC(=O)NC1C (stereo unspecified)	none (no result: LYPLA1 counter, Fam108B counter, GSTO1 inh, LYPLA2 counter, PME-1 primary)
COc1ccc(/C=C/C(=O)c2ccc(OC)cc2OC)c(OC)c1	none
Cc1cc(C(=O)N/N=C2\CC(=O)c3ccccc32)c(C)n1-c1ccc(F)cc1	GSTO1 inh 55
CC(Oc1ccc(F)cc1F)C(=O)NNC(=S)NCC1CCCO1 (stereo unspecified)	none
CC(=O)c1cccc(N2Cc3ccccc3C2=NC(=O)CCl)c1	GSTO1 inh 78
c1ccc(-c2ccc(C3CCCN3)cc2)cc1 (stereo unspecified)	PME-1 primary 33.2
O=C(OCCOCCN=C1NS(=O)(=O)c2ccccc21)c1ccccc1Br	PME-1 primary 34
CCOC(=O)C1=C(COC(=O)c2sccc2C)NC(=O)NC1C (stereo unspecified)	none (no result: Fam108B counter, GSTO1 inh)
COCCCNC(=O)Cc1ccc(S(=O)(=O)N2CCOCC2)s1	none (no result: Fam108B counter, GSTO1 inh)
CC(=O)c1ccc(N2CCN(C(=O)c3ccc4ccccc4n3)CC2)cc1	none
Oc1ccc(/C=C/c2ccc3ccccc3n2)cc1	PME-1 primary 28
N#CCc1cnc2ccccc2n1	GSTO1 inh 35.7
O=C(Nc1cccc(C(F)(F)F)c1)c1cc[n+]([O-])cc1	none
Cc1cc(F)ccc1NC(=O)c1cc(S(=O)(=O)N2CCc3ccccc32)cn1C	none
CCC(=O)Nc1nc(CC(=O)Nc2ccccc2OC)cs1	none
CC(=O)NCC(=O)OCN1C(=O)c2ccccc2C1=O	GSTO1 inh 36.0
Oc1cccc(/C=N/Nc2cc(N3CCCC3)nc(N3CCCC3)n2)c1	GSTO1 inh 35.6, PME-1 primary 30.8
Cc1ccc(NS(=O)(=O)c2ccc3c(c2)oc(=O)n3C)cc1C	GSTO1 inh 37
COC(=O)c1ccc(-n2c(C)cc(C(=O)CCl)c2C)cc1	GSTO1 inh 87.3
NC(=O)c1c(NC(=O)c2ccco2)sc2c1CCC2	none
Cc1ccc(NC(=O)CSc2nnc(-c3ccco3)c(-c3ccco3)n2)cc1	GSTO1 inh 37
O=C(O)c1ccc(NC2=C(N3CCOCC3)C(=O)c3ccccc3C2=O)cc1	GSTO1 inh 46
O=C(COC(=O)COc1ccc(Cl)cc1Cl)Nc1cccnc1Cl	GSTO1 inh 35.4
CCOc1ccc2nc(SCC(=O)Nc3ccc4c(c3)OCCO4)[nH]c2c1	PME-1 primary 27.4
CN1CC(=O)N2Cc3[nH]c4ccccc4c3C[C@H]2C1=O	none
CCCCn1c(N)c(N(CC(C)C)C(=O)c2ccc(F)c(S(=O)(=O)N3CCOCC3)c2)c(=O)[nH]c1=O	none
CCC(Sc1nc2ccccc2o1)C(=O)Nc1nnc(C)s1 (stereo unspecified)	GSTO1 inh 44
O=C(NC(=S)Nc1ccccc1)c1ccc(Br)o1	none
Fc1ccc2[nH]c3c(N4CCN(c5ccccc5)CC4)ncnc3c2c1	PME-1 primary 45.5
O=C1CCc2cc(S(=O)(=O)NC3CCCCC3)ccc2N1	none (no result: Fam108B counter, GSTO1 inh)
CC(C)Oc1ccc(S(=O)(=O)N2CCOCC2)cc1NC(=O)CN1C(=O)NC2(CCCC2)C1=O	none
CNc1ccc(Br)cc(C(=O)/C=C/c2ccc(OC)cc2OC)c1=O	GSTO1 inh 36.1
Cc1cc(C)c(S(=O)(=O)Nc2ccc(-c3cn4ccccc4n3)cc2)c(C)c1	none
COc1cccc(/C=C/C(=O)N(C)CC(=O)Nc2ccc(Cl)c(C(F)(F)F)c2)c1	none
CNc1ccc(Br)cc(C(=O)/C=C/c2ccc(Cl)cc2Cl)c1=O	GSTO1 inh 35.0
CC(C)c1ccc2c(c1)C1(NN=C(c3ccccc3)S1)C(=O)N2 (stereo unspecified)	PME-1 primary 33.2
O=C(CC1C(=O)NCCN1C(=O)c1ccc(F)cc1)OCc1ccccc1 (stereo unspecified)	none
CC1CCCN(C(=O)NC2CC(=O)N(c3ccc4c(c3)OCCO4)C2)C1 (stereo unspecified)	none
O=C(CCCCCNC(=O)c1ccccc1)N=Nc1c(O)[nH]c2c(Br)cc(Br)cc12	GSTO1 inh 56.8
Fc1cccc2sc(Nc3nnc(-c4ccccc4)o3)nc12	PME-1 primary 28
O=C1c2ccccc2-c2cccc(C(=O)N3CCCCC3)c21	none
C=CCOc1c(/C=N\NC(N)=O)cccc1OC	none
CN1CCC(OC(=O)c2ccccc2)CC1	Fam108B counter 26.0
CCCOc1cc(N(CC)CC)ccc1/C=C(/C#N)c1nc2ccc(C)cc2[nH]1	none
O=C(NC1CCCCC1)C(c1ccc(O)c(O)c1)N(C(=O)Cn1nnc2ccccc21)c1cccc(O)c1 (stereo unspecified)	GSTO1 inh 36.3
COc1ccc(OC)c(NC(=O)NNC(=O)COc2ccc([N+](=O)[O-])cc2)c1	none
O=c1oc2c3c4c(cc2s1)CCCN4CCC3	GSTO1 inh 50.6
Cn1c(N/N=C/c2c[nH]c3ccccc23)nc2ccccc21	PME-1 primary 30
Oc1ccc(/C=N/Nc2cc(N3CCCC3)nc(N3CCCC3)n2)cc1	none
COc1cccc(N=Nc2c(C)[nH]n(-c3ccccc3)c2=O)c1	none
COC(=O)[C@]1(C)N[C@H](CN(C)C(=O)c2ccc(F)cc2)[C@@H]2C(=O)N(C)C(=O)[C@@H]21	none (no result: LYPLA1 counter, Fam108B counter, GSTO1 inh, LYPLA2 counter, PME-1 primary)
CCOC(=O)Cc1csc(NC(=O)c2sc3nc4cc(C)ccc4cc3c2N)n1	PME-1 primary 45.7
Cc1ccc(S(=O)(=O)N2CCC(C(=O)C3C(=O)CC(C)(C)CC3=O)CC2)cc1	none
CC(CCc1ccccc1)NC(=O)CN1CCSc2ccccc21 (stereo unspecified)	GSTO1 inh 36.3
COc1cc2c(cc1NC(=O)c1cccnc1)oc1ccccc12	PME-1 primary 28
CC(=O)c1c(C)oc2ccc(NS(=O)(=O)c3ccc(O)c(C(=O)O)c3)cc12	none
